# Measured values from PubChem BioAssay (EPA / NIEHS).
# Values joined by “and” are separate entries in the source; they are usually repeats but may differ in a detail not shown here. Equal entries are not always repeated. Records with an inconclusive call do not appear. Active and inactive are the calls of the source. The calls were made as follows: active = hit-call score of the fitted dose curve at least 0.9, where 1 is the maximum; inconclusive = response in the unintended direction; inactive = score below 0.9.
# Columns and labels:
# [1] = target: Serine/threonine-protein phosphatase PP1-alpha catalytic subunit (Homo sapiens) (UniProt P62136); assay: NVS_ENZ_hPPP1CA: NovaScreen (NVS) Enzymatic Assay for human Protein Phosphatase 1 Aatalytic subunit Alpha (PPP1CA) (AID 2283200)
# Summary of the method: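 Chemicals were first screened in duplicate at 25 uM, and those passing threshold (e.g. 30% inhibition) were run as concentration series to 50 uM. Cell-free recombinant protein, 1.33 h read, fluorescent substrate/product mobility-shift detection, normalised to DMSO.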
# [2] = target: human Protein Tyrosine Phosphatase Non-receptor Type 1 (PTPN1), PTPN1 (gene 5770) (UniProt P18031); assay: NVS_ENZ_hPTPN1: NovaScreen (NVS) Enzymatic Assay for human Protein Tyrosine Phosphatase Non-receptor Type 1 (PTPN1) (AID 2283201)
# Summary of the method: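 Chemicals were first tested in duplicate at 25 uM, and those passing threshold went on to singleton concentration series topping at 50 uM. Recombinant enzyme, specific substrate, product separated by mobility shift, fluorescence read at 1.33 h; activity loss relative to DMSO.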
# [3] = target: Tyrosine-protein phosphatase non-receptor type 11 (Homo sapiens) (UniProt Q06124); assay: NVS_ENZ_hPTPN11: NovaScreen (NVS) Enzymatic Assay for human Protein Tyrosine Phosphatase Non-receptor Type 11 (PTPN11) (AID 2283202)
# Chain of Tyrosine-protein phosphatase non-receptor type 11 (Homo sapiens) (Q06124 whole entry, looked up): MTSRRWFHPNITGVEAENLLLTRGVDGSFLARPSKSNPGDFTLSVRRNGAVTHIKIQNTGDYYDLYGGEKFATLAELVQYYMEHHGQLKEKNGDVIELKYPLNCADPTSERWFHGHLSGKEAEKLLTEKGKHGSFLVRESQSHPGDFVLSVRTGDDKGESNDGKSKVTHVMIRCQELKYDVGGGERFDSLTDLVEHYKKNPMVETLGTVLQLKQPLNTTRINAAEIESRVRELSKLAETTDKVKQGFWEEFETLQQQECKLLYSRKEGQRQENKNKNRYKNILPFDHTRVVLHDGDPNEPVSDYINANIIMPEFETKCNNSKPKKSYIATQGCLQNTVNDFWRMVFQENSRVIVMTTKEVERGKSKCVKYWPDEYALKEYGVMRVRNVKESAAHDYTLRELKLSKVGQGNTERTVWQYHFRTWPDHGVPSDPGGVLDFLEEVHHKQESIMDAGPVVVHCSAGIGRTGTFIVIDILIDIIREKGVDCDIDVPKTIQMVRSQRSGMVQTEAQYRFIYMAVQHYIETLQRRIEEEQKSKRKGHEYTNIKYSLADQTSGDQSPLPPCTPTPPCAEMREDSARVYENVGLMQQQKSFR
# Summary of the method: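 Compounds first tested in duplicate at 25 uM; those reaching ~30% inhibition rerun in singleton concentration-response, top 50 uM. Phosphatase activity measured after 0.5 h by fluorescence with mobility-shift separation, relative to DMSO.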
# [4] = target: Tyrosine-protein phosphatase non-receptor type 12 (Homo sapiens) (UniProt Q05209); assay: NVS_ENZ_hPTPN12: NovaScreen (NVS) Enzymatic Assay for human Protein Tyrosine Phosphatase Non-receptor Type 12 (PTPN12) (AID 2283204)
# Chain of Tyrosine-protein phosphatase non-receptor type 12 (Homo sapiens) (Q05209 whole entry, looked up): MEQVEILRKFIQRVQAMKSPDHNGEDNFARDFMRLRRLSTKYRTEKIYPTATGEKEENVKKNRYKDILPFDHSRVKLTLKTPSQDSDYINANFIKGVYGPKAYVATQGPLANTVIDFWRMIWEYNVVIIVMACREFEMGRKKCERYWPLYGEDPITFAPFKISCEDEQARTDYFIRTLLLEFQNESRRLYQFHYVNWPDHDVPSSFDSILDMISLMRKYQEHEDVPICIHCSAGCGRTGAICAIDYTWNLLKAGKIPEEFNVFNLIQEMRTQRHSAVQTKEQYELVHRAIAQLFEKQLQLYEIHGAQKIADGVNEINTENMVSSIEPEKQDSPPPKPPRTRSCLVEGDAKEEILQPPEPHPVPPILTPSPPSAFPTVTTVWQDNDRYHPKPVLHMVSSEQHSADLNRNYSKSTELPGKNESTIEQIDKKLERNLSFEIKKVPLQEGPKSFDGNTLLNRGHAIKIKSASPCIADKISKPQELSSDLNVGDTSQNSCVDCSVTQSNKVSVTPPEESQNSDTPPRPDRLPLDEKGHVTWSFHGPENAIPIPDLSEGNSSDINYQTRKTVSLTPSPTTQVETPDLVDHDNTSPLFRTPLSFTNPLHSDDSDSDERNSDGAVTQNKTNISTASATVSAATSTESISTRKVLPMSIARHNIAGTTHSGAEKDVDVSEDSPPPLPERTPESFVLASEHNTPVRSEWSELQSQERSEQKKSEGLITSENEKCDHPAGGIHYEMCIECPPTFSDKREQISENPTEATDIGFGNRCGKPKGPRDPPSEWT
# Summary of the method: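 Single-concentration duplicates (25 uM) preceded singleton concentration-response up to 50 uM for chemicals passing threshold. Cell-free recombinant PTPN12 activity was read 1.33 h after dosing via fluorescence after mobility-shift separation; loss of signal versus DMSO.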
# [5] = target: Tyrosine-protein phosphatase non-receptor type 13 (Homo sapiens) (UniProt Q12923); assay: NVS_ENZ_hPTPN13: NovaScreen (NVS) Enzymatic Assay for human Protein Tyrosine Phosphatase Non-receptor Type 13 (PTPN13) (AID 2283205)
# Chain of Tyrosine-protein phosphatase non-receptor type 13 (Homo sapiens) (Q12923 whole entry, looked up): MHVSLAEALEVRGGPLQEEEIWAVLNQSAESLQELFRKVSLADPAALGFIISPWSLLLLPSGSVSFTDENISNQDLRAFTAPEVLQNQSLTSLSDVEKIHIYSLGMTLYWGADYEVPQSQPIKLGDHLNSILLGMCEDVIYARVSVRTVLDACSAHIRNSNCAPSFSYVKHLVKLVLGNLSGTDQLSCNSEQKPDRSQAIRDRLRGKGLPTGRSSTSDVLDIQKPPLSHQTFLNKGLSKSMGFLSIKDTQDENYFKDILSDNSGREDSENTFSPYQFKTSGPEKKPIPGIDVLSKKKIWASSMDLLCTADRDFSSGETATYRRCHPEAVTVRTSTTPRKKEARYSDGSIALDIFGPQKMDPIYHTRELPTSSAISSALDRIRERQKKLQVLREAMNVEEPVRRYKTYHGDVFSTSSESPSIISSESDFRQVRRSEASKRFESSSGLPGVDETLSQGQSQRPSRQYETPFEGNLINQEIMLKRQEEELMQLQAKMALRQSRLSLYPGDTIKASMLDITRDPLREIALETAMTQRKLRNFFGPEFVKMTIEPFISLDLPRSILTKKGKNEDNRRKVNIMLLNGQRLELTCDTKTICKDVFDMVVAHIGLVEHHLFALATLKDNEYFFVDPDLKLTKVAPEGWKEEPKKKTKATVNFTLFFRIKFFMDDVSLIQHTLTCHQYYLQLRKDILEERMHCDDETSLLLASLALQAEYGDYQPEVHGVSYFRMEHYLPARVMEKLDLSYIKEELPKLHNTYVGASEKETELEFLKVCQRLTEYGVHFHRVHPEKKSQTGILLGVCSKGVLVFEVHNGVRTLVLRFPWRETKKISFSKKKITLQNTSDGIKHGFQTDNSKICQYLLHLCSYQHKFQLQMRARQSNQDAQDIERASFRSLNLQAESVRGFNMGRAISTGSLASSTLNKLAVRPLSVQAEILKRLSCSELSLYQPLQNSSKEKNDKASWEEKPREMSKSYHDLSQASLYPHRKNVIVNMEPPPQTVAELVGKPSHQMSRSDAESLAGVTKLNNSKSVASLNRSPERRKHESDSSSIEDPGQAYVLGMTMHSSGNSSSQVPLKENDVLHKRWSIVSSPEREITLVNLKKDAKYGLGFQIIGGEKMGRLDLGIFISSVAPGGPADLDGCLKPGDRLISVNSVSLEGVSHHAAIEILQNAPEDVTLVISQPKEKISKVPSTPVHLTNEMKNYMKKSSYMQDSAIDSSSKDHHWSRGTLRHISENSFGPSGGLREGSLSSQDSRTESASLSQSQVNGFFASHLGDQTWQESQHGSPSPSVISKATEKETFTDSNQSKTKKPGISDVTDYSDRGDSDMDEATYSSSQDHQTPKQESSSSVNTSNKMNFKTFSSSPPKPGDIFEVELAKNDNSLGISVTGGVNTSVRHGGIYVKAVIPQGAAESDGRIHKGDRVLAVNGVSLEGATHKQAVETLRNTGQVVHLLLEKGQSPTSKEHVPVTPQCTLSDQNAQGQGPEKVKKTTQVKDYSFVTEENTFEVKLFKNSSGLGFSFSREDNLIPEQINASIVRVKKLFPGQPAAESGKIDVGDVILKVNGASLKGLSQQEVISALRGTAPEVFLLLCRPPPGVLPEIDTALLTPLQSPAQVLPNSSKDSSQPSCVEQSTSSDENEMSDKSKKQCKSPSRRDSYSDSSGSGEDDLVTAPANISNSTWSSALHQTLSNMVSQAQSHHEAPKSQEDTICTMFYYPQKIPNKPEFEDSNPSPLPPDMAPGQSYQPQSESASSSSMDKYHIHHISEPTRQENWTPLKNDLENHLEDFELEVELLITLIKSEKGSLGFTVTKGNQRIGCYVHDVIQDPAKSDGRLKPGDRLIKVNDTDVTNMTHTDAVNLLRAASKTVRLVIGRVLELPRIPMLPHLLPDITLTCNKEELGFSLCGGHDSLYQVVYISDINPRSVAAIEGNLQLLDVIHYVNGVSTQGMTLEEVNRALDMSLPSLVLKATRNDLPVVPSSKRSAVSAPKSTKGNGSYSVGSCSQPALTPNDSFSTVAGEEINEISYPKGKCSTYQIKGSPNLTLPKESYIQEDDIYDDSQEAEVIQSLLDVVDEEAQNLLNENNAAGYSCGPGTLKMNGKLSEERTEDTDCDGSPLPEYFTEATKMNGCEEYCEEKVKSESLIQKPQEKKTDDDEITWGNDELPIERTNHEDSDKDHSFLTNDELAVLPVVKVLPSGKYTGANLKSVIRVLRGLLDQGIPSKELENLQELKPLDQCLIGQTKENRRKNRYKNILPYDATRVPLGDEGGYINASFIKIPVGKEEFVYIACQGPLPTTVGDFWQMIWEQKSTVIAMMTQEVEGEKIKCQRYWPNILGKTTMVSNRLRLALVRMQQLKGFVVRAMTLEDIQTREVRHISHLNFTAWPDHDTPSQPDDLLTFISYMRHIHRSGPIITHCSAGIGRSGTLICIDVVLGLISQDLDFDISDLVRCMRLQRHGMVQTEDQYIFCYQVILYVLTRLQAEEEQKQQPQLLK
# Summary of the method: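 Screened first at a single 25 uM in duplicate; compounds passing the threshold (e.g. 30% inhibition) were rerun in concentration series, top 50 uM. Recombinant enzyme, fluorescent substrate, mobility-shift separation, 0.5 h read. Data fitted as inhibition relative to DMSO.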
# [6] = target: Tyrosine-protein phosphatase non-receptor type 14 (Homo sapiens) (UniProt Q15678); assay: NVS_ENZ_hPTPN14: NovaScreen (NVS) Enzymatic Assay for human Protein Tyrosine Phosphatase Non-receptor Type 14 (PTPN14) (AID 2283206)
# Summary of the method: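 Fluorescent substrate turnover by recombinant human PTPN14 was measured 0.5 h after compound addition, with substrate and product separated by mobility shift. Single-point screening at 25 uM, then concentration-response up to 50 uM for chemicals meeting threshold (e.g., 30% inhibition).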
# [7] = target: human Protein Tyrosine Phosphatase Non-receptor Type 4 (PTPN4), PTPN4 (gene 5775) (UniProt P29074); assay: NVS_ENZ_hPTPN4: NovaScreen (NVS) Enzymatic Assay for human Protein Tyrosine Phosphatase Non-receptor Type 4 (PTPN4) (AID 2283208)
# Summary of the method: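 Screened in duplicate at 25 uM, with hits then titrated to a top concentration of 50 uM. Recombinant Sf9-derived PTPN4 turnover was read by fluorescence with electrophoretic separation, 1.33 h after compound addition. DMSO served as baseline.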
# [8] = target: human Protein Tyrosine Phosphatase Non-receptor Type 9 (PTPN9), PTPN9 (gene 5780) (UniProt P43378); assay: NVS_ENZ_hPTPN9: NovaScreen (NVS) Enzymatic Assay for human Protein Tyrosine Phosphatase Non-receptor Type 9 (PTPN9) (AID 2283209)
# Chain of human Protein Tyrosine Phosphatase Non-receptor Type 9 (PTPN9), PTPN9 (gene 5780) (P43378 whole entry, looked up): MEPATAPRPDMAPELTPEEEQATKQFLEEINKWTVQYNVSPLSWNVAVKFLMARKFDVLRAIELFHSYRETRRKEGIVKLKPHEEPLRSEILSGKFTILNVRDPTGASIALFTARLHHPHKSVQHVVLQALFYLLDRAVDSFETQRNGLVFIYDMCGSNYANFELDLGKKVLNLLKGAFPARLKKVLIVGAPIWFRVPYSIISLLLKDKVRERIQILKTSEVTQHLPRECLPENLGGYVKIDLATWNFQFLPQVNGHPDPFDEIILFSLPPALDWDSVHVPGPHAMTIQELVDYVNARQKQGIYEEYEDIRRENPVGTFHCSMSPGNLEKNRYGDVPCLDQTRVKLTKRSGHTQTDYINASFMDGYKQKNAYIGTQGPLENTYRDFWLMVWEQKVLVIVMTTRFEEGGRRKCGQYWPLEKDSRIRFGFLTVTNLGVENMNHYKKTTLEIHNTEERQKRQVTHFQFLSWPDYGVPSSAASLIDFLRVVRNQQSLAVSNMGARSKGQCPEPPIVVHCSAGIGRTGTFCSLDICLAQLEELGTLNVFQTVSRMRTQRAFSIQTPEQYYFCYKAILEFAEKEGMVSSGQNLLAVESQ
# Summary of the method: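 Sf9-expressed enzyme in a cell-free assay, fluorescence read 1.33 h after dosing with mobility-shift separation of substrate and product. Tested at 25 uM in duplicate, then up to 50 uM; signal loss versus DMSO.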
# [9] = target: human Protein Tyrosine Phosphatase Non-receptor Type 6 (PTPN6), PTPN6 (gene 5777) (UniProt P29350); assay: NVS_ENZ_hPTPN6: NovaScreen (NVS) Enzymatic Assay for human Protein Tyrosine Phosphatase Non-receptor Type 6 (PTPN6) (AID 2283210)
# Chain of human Protein Tyrosine Phosphatase Non-receptor Type 6 (PTPN6), PTPN6 (gene 5777) (P29350 whole entry, looked up): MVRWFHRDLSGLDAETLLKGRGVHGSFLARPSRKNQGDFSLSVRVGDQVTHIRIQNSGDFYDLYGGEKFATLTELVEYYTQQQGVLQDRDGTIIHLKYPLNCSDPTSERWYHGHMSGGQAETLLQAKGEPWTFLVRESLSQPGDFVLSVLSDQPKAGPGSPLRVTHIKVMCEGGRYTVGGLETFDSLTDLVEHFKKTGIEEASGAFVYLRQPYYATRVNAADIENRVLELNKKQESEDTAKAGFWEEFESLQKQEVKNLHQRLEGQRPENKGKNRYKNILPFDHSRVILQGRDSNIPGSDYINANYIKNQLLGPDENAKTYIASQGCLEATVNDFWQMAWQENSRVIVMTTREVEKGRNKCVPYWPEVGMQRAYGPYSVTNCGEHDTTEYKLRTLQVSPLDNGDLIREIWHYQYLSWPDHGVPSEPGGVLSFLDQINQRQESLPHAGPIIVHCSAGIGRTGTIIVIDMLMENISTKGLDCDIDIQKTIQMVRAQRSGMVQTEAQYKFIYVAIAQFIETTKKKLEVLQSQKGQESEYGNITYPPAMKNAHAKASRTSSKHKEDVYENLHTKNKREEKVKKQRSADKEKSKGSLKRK
# Summary of the method: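 Recombinant human PTPN6 from SF9 cells, enzyme activity followed by fluorescence after mobility-shift separation of substrate and product at 1.33 h. Chemicals first tested at a single 25 uM in duplicate, then confirmed across concentration series; loss of signal relative to DMSO.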
# [10] = target: human Protein Tyrosine Phosphatase Receptor Type B (PTPRB), PTPRB (gene 5787) (UniProt P23467); assay: NVS_ENZ_hPTPRB: NovaScreen (NVS) Enzymatic Assay for human Protein Tyrosine Phosphatase Receptor Type B (PTPRB) (AID 2283211)
# Summary of the method: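 Recombinant human PTPRB with a fluorescent substrate, product separated by electrophoretic mobility shift; read 1 h after dosing. Primary screen in duplicate at 25 uM; actives then retested in concentration series; loss of signal versus DMSO.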
smiles,measurement,setting,value
OB(O)O,outcome,[1],inactive
S=C(S)NCCNC(=S)S.[Mn+2].[S-]C([S-])=NCCN=C([S-])[S-].[Zn+2],AC50,[2],830 nM (active) and 1.81 µM (active)
same,AC50,[3],463 nM (active) and 603 nM (active)
same,AC50,[4],486 nM (active) and 1.35 µM (active)
same,AC50,[5],3.5 µM (active) and 7.66 µM (active) and 4.12 µM (active)
same,AC50,[6],25 µM (active)
same,AC50,[7],183 nM (active) and 38.9 nM (active)
same,AC50,[8],419 nM (active) and 26.1 nM (active)
same,AC50,[9],3.57 µM (active) and 30.5 µM (active)
same,AC50,[10],22.4 nM (active) and 4.12 µM (active)
COc1nc(C)nc(NC(=O)NS(=O)(=O)c2ccccc2OCCCl)n1,outcome,[7],inactive
same,outcome,[8],inactive
CC(C)CCCCCCc1ccc(O)cc1,outcome,[1],inactive
same,outcome,[2],inactive
same,outcome,[3],inactive
same,outcome,[5],inactive
same,outcome,[6],inactive
same,outcome,[8],inactive
CSC(=O)c1cccc2nnsc12,outcome,[7],inactive
S=C([S-])NCCNC(=S)[S-].[Mn+2],AC50,[2],831 nM (active)
same,AC50,[3],144 nM (active)
same,AC50,[4],479 nM (active)
same,AC50,[5],0.594 µM (active)
same,AC50,[6],13.8 µM (active)
same,AC50,[7],3.5 nM (active)
same,AC50,[8],0.00231 µM (active)
same,AC50,[9],34.7 µM (active)
same,AC50,[10],465 nM (active)
O=C(Nc1ccc([N+](=O)[O-])cc1Cl)c1cc(Cl)ccc1O,outcome,[1],inactive
same,AC50,[5],18.7 µM (active)
CC(C)(c1ccc(O)cc1)c1ccc(O)cc1,outcome,[10],inactive
CCCN(CCC)C(=O)SCC,outcome,[10],inactive
O=C(O)C1(C(=O)Nc2ccc(Cl)cc2Cl)CC1,AC50,[1],19.7 µM (active)
same,AC50,[2],3820 nM (active)
same,AC50,[3],6940 nM (active)
same,AC50,[4],25000 nM (active)
same,AC50,[5],3.91 µM (active)
same,AC50,[7],3230 nM (active)
same,AC50,[8],4.28 µM (active)
CN(C)C(=O)Nc1ccc(Cl)c(Cl)c1,outcome,[1],inactive
COC(=O)c1ccccc1S(=O)(=O)NC(=O)Nc1nc(OC(F)F)cc(OC(F)F)n1,outcome,[10],inactive
CCNc1nc(N)nc(Cl)n1,outcome,[10],inactive
CCCN(CCC)c1c([N+](=O)[O-])cc(C(F)(F)F)c(N)c1[N+](=O)[O-],outcome,[4],inactive
same,outcome,[7],inactive
same,AC50,[8],19.9 µM (active)
same,outcome,[9],inactive
CCC(C)OC(=O)N1CCCCC1CCO (stereo unspecified),outcome,[7],inactive
same,outcome,[8],inactive
Oc1ccc(C(c2ccc(O)cc2)C(Cl)(Cl)Cl)cc1,outcome,[3],inactive
c1ccc(Nc2ccccc2)cc1,outcome,[1],inactive
same,outcome,[7],inactive
